# Test results reported in publication PMC7862700, “An all-to-all approach to the identification of sequence-specific readers for epigenetic DNA modifications on cytosine”.
# Tests used:
# Experiment in all cases: DAPPL (digital affinity profiling via proximity ligation, sequencing); 10 mM Tris-HCl pH 7.5, 50 mM NaCl, 1 mM DTT, 4% glycerol, room temperature, 30 min; GST-TFs on glutathione beads, 16-mer random dsDNA library, 0.1% formaldehyde crosslink after washing; high values mean tight binding
# FLI1 = target: T1, FLI1 (Homo sapiens, UniProt Q01543 1-452); conditions: protein: recombinant; tags: N-terminal GST; dsDNA, one strand shown
# T1 sequence: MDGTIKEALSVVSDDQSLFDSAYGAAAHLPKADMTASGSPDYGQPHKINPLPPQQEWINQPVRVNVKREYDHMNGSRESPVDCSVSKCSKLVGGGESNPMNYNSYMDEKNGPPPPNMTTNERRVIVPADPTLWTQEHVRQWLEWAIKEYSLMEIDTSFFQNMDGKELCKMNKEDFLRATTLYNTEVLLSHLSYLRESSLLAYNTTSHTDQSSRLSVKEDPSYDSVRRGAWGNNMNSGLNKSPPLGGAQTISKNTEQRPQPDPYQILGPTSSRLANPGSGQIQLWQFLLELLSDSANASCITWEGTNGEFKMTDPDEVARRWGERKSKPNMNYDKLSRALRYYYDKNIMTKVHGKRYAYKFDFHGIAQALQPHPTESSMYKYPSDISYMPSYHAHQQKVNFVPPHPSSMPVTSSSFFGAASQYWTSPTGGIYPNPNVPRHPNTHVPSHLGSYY
# Summary of the method: (§1)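 Human transcription factors fused to GST were expressed in yeast, captured on glutathione beads, given DNA barcodes and pooled with a GST-only negative control. Pools were incubated with 200 nmole of a 16-mer random double-stranded DNA library in Tris/NaCl/DTT/glycerol buffer at room temperature for 30 min. They were then washed, crosslinked with 0.1% formaldehyde, proximity-ligated (BsaI/T4 ligase, 1 h, 37 °C), PCR-amplified and sequenced on an Illumina NextSeq500. Binding signal is each 6-mer's read frequency for a factor divided by its frequency for the GST control.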
# ELK1 = target: T2, ELK1 (Homo sapiens, UniProt P19419 1-428); conditions: protein: recombinant; tags: N-terminal GST; dsDNA, one strand shown
# T2 sequence: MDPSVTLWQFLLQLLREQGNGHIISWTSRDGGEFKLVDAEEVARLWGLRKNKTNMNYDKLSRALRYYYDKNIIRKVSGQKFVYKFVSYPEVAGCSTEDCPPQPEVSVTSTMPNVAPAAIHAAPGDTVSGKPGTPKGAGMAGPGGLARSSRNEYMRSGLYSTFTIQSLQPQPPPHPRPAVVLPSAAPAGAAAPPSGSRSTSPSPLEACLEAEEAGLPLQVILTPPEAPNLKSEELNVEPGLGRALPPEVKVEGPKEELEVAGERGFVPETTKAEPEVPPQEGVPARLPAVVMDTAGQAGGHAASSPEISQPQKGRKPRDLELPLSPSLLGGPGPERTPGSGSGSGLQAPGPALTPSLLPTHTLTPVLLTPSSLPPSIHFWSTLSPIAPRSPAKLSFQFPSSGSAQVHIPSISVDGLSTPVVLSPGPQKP
# Summary of the method: as §1
# GABPA = target: T3, GABPA (Homo sapiens, UniProt Q06546 1-454); conditions: protein: recombinant; tags: N-terminal GST; dsDNA, one strand shown
# T3 sequence: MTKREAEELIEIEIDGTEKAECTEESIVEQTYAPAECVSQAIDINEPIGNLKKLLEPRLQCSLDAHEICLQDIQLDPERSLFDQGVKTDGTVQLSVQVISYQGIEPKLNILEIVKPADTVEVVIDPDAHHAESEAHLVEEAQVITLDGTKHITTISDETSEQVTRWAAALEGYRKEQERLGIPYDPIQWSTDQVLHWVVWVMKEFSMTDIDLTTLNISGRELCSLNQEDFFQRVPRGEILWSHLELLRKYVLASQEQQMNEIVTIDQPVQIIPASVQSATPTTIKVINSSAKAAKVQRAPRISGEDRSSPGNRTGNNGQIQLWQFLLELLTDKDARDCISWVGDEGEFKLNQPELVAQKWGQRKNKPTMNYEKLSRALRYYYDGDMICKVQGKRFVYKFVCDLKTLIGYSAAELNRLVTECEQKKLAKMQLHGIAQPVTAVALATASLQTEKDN
# Summary of the method: as §1
# ERG = target: T4, ERG (Homo sapiens, UniProt P11308 1-479); conditions: protein: recombinant; tags: N-terminal GST; dsDNA, one strand shown
# T4 sequence: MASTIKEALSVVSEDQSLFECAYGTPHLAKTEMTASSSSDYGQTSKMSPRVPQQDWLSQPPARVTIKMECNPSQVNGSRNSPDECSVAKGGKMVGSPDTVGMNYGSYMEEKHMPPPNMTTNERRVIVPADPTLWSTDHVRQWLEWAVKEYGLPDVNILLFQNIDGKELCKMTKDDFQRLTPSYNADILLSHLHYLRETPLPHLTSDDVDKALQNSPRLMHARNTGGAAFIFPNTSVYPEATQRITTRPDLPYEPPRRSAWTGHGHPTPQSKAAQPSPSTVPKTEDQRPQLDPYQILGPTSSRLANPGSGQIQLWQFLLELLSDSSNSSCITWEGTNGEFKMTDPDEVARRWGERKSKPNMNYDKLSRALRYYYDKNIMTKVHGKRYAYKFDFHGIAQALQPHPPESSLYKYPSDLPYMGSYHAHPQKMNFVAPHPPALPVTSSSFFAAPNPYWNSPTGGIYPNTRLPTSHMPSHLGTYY
# Summary of the method: as §1
# ELF1 = ELF1 (Homo sapiens, UniProt P32519 1-619); conditions: protein: recombinant; tags: N-terminal GST; dsDNA, one strand shown
# Summary of the method: as §1
# EHF = target: T5, EHF (Homo sapiens, UniProt Q9NZC4 1-300); conditions: protein: recombinant; tags: N-terminal GST; dsDNA, one strand shown
# T5 sequence: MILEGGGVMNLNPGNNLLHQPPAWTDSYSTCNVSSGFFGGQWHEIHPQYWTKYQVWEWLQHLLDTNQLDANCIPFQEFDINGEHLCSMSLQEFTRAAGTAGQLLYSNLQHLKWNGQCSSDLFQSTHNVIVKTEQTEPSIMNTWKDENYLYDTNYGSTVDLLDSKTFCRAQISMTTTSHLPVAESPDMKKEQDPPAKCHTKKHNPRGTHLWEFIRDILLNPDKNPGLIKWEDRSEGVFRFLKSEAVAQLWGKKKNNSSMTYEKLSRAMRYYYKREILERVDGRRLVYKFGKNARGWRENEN
# Summary of the method: as §1
# SPI1 = SPI1 (Homo sapiens, UniProt P17947 1-270); conditions: protein: recombinant; tags: N-terminal GST; dsDNA, one strand shown
# Summary of the method: as §1
# SPIB = SPIB (Homo sapiens, UniProt Q01892 1-262); conditions: protein: recombinant; tags: N-terminal GST; dsDNA, one strand shown
# Summary of the method: as §1
# ELK3 = target: T6, ELK3 (Homo sapiens, UniProt P41970 1-407); conditions: protein: recombinant; tags: N-terminal GST; dsDNA, one strand shown
# T6 sequence: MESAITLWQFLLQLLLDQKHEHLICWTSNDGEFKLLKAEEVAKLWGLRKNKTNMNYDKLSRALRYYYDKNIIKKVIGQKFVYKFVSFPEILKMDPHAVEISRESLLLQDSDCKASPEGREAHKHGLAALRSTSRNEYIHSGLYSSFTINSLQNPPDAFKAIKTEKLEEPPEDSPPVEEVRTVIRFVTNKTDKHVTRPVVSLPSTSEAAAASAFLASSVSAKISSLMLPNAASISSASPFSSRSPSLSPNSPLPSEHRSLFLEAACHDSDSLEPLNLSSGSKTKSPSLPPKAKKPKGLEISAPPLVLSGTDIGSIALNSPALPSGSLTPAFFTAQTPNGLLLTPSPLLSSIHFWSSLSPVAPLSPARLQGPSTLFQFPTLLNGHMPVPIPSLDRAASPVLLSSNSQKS
# Summary of the method: as §1
# FEV = target: T7, FEV (Homo sapiens, UniProt Q99581 1-238); conditions: protein: recombinant; tags: N-terminal GST; dsDNA, one strand shown
# T7 sequence: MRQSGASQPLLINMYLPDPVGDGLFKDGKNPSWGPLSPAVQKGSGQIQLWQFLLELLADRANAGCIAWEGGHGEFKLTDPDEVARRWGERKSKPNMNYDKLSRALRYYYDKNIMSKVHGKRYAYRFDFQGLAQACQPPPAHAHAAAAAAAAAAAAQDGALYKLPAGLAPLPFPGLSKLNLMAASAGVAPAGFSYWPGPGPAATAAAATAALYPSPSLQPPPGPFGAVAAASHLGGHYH
# Summary of the method: as §1
# ETV5 = ETV5 (Homo sapiens, UniProt P41161 1-510); conditions: protein: recombinant; tags: N-terminal GST; dsDNA, one strand shown
# Summary of the method: as §1
# HSF1 = HSF1 (Homo sapiens, UniProt Q00613 1-529); conditions: protein: recombinant; tags: N-terminal GST; chain copies: 3; dsDNA, one strand shown
# Summary of the method: as §1
# SPIC = target: T8, SPIC (Homo sapiens, UniProt Q8N5J4 1-248); conditions: protein: recombinant; tags: N-terminal GST; dsDNA, one strand shown
# T8 sequence: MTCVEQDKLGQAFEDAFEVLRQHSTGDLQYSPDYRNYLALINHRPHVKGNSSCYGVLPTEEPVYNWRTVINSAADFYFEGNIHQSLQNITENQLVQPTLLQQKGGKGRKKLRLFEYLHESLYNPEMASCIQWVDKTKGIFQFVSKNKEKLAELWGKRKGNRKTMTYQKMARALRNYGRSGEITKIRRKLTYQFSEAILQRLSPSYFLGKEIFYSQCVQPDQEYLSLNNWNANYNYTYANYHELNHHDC
# Summary of the method: as §1
# ELF4 = ELF4 (Homo sapiens, UniProt Q99607 1-663); conditions: protein: recombinant; tags: N-terminal GST; dsDNA, one strand shown
# Summary of the method: as §1
# ELK4 = target: T9, ELK4 (Homo sapiens, UniProt P28324-2 1-405); conditions: protein: recombinant; tags: N-terminal GST; dsDNA, one strand shown
# T9 sequence: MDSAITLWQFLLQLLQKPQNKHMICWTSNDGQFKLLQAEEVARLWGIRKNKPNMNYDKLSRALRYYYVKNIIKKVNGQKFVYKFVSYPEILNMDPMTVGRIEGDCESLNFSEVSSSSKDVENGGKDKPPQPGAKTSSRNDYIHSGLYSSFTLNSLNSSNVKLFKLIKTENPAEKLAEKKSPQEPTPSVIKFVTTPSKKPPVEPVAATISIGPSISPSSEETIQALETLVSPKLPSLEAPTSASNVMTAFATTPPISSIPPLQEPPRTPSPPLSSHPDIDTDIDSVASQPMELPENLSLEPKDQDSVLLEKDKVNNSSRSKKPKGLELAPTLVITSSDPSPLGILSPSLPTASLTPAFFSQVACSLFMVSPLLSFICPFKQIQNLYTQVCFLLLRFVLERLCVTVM
# Summary of the method: as §1
# ETV2 = target: T10, ETV2 (Homo sapiens, UniProt O00321 1-342); conditions: protein: recombinant; tags: N-terminal GST; dsDNA, one strand shown
# T10 sequence: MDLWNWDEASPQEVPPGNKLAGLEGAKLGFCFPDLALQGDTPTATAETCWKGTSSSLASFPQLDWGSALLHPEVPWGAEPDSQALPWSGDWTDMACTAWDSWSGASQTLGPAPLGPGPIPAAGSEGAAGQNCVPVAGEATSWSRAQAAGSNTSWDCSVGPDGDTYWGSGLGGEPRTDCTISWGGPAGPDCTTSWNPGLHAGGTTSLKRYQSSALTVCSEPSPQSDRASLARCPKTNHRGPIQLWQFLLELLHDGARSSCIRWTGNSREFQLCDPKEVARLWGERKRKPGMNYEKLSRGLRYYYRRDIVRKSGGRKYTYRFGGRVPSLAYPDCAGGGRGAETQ
# Summary of the method: as §1
# ELF3 = target: T11, ELF3 (Homo sapiens, UniProt P78545 1-371); conditions: protein: recombinant; tags: N-terminal GST; dsDNA, one strand shown
# T11 sequence: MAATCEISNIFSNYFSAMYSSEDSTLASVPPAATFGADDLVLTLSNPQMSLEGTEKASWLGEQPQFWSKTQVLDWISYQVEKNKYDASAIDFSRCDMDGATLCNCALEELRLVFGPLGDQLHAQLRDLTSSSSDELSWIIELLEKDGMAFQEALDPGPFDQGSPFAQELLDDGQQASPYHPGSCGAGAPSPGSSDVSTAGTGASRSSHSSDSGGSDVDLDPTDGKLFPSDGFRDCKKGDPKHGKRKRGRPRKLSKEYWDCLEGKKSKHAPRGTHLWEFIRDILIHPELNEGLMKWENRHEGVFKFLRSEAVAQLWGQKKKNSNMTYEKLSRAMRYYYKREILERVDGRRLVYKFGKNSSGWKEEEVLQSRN
# Summary of the method: as §1
# CRX = CRX (Homo sapiens, UniProt O43186 1-299); conditions: protein: recombinant; tags: N-terminal GST; dsDNA, one strand shown
# Summary of the method: as §1
# ETV1 = ETV1 (Homo sapiens, UniProt P50549 1-477); conditions: protein: recombinant; tags: N-terminal GST; dsDNA, one strand shown
# Summary of the method: as §1
# Sequence of SPIB (Q01892 whole entry): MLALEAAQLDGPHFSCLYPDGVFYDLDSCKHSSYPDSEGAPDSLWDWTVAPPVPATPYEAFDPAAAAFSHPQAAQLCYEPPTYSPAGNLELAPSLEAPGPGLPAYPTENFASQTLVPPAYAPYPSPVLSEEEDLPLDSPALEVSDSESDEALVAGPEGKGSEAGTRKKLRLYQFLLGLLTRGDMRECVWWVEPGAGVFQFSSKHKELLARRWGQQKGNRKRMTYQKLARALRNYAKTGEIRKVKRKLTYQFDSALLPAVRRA
# Sequence of CRX (O43186 whole entry): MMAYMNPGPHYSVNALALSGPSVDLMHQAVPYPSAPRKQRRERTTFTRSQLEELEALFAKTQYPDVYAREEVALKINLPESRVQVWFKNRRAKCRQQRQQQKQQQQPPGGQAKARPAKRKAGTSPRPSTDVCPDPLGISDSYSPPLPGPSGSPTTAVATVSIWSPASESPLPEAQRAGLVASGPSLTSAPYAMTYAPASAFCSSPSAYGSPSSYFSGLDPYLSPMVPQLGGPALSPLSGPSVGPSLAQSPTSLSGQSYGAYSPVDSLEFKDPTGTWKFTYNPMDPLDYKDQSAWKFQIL
# Sequence of HSF1 (Q00613 whole entry): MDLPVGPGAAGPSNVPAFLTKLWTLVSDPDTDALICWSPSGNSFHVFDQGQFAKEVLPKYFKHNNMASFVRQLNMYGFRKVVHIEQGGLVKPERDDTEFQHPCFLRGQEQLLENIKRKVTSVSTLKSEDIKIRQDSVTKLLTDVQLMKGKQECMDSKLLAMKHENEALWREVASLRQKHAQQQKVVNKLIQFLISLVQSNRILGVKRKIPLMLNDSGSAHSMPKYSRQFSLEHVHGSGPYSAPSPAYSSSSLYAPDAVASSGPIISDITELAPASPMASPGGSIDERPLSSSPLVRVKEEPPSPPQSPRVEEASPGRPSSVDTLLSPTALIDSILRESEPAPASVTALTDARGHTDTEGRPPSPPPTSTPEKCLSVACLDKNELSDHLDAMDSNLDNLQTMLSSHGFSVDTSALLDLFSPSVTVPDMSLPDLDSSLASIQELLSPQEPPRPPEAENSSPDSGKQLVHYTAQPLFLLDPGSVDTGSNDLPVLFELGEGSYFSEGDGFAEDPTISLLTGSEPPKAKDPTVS
# Sequence of ETV5 (P41161 whole entry): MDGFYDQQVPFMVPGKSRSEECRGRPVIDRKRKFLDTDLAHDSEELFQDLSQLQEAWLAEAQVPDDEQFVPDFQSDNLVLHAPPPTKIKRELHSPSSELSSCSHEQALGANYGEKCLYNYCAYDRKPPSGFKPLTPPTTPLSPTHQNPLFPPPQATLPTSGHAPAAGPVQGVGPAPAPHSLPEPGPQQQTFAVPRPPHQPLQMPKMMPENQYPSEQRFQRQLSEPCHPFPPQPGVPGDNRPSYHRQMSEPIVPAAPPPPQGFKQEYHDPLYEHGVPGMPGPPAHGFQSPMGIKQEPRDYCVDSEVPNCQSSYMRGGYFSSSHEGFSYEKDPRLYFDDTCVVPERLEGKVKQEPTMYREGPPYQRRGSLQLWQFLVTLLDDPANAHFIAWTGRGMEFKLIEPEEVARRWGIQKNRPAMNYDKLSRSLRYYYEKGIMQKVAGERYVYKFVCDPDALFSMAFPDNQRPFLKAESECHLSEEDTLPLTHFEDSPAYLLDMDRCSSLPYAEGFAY
# Sequence of ELF1 (P32519 whole entry): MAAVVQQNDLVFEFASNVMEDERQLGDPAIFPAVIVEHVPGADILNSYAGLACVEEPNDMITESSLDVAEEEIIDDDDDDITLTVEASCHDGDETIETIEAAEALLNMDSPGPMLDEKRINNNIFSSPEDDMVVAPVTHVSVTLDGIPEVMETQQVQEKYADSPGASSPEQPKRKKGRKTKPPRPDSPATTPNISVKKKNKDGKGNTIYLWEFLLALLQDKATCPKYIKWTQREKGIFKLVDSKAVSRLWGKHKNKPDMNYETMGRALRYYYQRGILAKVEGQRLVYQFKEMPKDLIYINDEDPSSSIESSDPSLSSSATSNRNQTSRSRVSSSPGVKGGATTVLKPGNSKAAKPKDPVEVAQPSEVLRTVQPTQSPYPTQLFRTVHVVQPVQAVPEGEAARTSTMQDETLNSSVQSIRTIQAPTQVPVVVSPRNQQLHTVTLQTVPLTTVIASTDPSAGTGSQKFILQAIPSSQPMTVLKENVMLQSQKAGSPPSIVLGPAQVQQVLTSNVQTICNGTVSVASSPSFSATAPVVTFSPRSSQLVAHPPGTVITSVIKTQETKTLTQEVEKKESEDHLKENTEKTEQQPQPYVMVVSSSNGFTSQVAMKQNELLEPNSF
# Sequence of ETV1 (P50549 whole entry): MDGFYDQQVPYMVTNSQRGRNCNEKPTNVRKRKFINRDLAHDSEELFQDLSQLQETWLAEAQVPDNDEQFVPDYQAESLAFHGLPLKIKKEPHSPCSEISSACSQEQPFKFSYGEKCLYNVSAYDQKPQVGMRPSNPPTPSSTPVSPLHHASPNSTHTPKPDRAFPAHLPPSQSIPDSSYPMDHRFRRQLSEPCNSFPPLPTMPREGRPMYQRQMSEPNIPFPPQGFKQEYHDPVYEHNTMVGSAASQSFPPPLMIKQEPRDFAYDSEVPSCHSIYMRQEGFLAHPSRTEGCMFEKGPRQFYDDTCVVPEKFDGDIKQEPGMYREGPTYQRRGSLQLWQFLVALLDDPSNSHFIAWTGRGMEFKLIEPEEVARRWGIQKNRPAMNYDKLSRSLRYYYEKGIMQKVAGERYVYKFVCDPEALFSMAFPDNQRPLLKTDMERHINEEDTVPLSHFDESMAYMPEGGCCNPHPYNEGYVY
# Sequence of ELF4 (Q99607 whole entry): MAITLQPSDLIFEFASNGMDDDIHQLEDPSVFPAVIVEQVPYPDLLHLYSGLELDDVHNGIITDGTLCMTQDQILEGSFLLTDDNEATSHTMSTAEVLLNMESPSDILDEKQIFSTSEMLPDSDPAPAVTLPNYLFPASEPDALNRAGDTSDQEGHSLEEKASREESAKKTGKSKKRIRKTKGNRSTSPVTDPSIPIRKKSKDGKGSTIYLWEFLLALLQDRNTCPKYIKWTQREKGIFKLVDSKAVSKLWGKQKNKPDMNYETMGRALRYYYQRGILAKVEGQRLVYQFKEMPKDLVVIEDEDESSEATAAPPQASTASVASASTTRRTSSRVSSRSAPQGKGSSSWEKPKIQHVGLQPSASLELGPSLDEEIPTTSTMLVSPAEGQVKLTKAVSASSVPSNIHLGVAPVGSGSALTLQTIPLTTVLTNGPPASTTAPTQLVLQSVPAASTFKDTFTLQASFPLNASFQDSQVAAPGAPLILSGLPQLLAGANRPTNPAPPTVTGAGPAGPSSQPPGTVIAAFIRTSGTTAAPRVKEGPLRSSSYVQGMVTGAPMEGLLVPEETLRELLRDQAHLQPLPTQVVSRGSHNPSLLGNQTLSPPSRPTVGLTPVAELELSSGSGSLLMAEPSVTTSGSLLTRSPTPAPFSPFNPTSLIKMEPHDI
sequence,measurement,setting,value
AAAAAT,binding signal,FLI1,"1.28 fold enrichment (6-mer frequency, TF over GST control)"
same,binding signal,ELK1,"1.24 fold enrichment (6-mer frequency, TF over GST control)"
same,binding signal,GABPA,"1.31 fold enrichment (6-mer frequency, TF over GST control)"
same,binding signal,ERG,"1.26 fold enrichment (6-mer frequency, TF over GST control)"
same,binding signal,ELF1,"1.31 fold enrichment (6-mer frequency, TF over GST control)"
same,binding signal,EHF,"1.37 fold enrichment (6-mer frequency, TF over GST control)"
same,binding signal,SPI1,"1.29 fold enrichment (6-mer frequency, TF over GST control)"
same,binding signal,SPIB,"1.43 fold enrichment (6-mer frequency, TF over GST control)"
same,binding signal,ELK3,"1.39 fold enrichment (6-mer frequency, TF over GST control)"
same,binding signal,FEV,"1.27 fold enrichment (6-mer frequency, TF over GST control)"
same,binding signal,ETV5,"1.3 fold enrichment (6-mer frequency, TF over GST control)"
same,binding signal,HSF1,"1.5 fold enrichment (6-mer frequency, TF over GST control)"
same,binding signal,SPIC,"1.25 fold enrichment (6-mer frequency, TF over GST control)"
same,binding signal,ELF4,"1.38 fold enrichment (6-mer frequency, TF over GST control)"
same,binding signal,ELK4,"1.31 fold enrichment (6-mer frequency, TF over GST control)"
same,binding signal,ETV2,"1.49 fold enrichment (6-mer frequency, TF over GST control)"
same,binding signal,ELF3,"1.25 fold enrichment (6-mer frequency, TF over GST control)"
same,binding signal,CRX,"1.4 fold enrichment (6-mer frequency, TF over GST control)"
same,binding signal,ETV1,"1.26 fold enrichment (6-mer frequency, TF over GST control)"
